From PubChem BioAssay AID1259343 (VanderVen Lab, College of Veterinary Medicine, Cornell …, 2017) come the findings set out here.

Structures are written as SMILES. In all, about 6,200 compounds went through this assay and about 2,900 (47%) were called active. So high a share suggests a set chosen from earlier hits. The list shows a part of the results. Values without a mark were called inactive. Rule as the data show it: active = inhibition above about 50%; inactive = the rest.

The experiment is described as follows: Mycobacterium tuberculosis growth inhibition, primary screen (AID 1259343). The note with it: inhibition: at 10 µM, hits give high values; outcome: 10 uM.
For `O=C(Nc1ncc(Cl)s1)c1ccc(Cl)cn1`, the inhibition (in general, the drop in the measured response relative to a control, in per cent) was 81.3% (active).

In the case of `CCc1ccc(Nc2nnc(SCC(=O)NC3CCCC3)s2)cc1`, the inhibition is 100% (active). Take `N#CC(=Cc1ccc2c(c1)OCCO2)C(=O)Nc1ccc(SC(F)F)cc1`: the inhibition is 84.4% (active). Next, `C(=NNc1nc2ccccc2[nH]1)c1c(-c2ccccc2)[nH]c2ccccc12`: 28.8%.

Turning to `CCC1c2ccsc2CCN1CC(=O)Nc1ccccc1C#N` (configuration not stated), the inhibition was 39.9%.

On to `Clc1ccc(CNCc2cn[nH]c2-c2ccc(-c3ccccc3)cc2)s1`, for which the inhibition was 74.1% (active).

Take `Brc1cc2c(cc1CSc1nnc(-c3ccccc3)o1)OCO2`: the inhibition is -11.5%.

With `COC(=O)CC1CC(=O)C2C(=O)c3c(OC)ccc(Br)c3C2C1` (configuration not stated), the inhibition was 28.1%. For `CCN1CCc2c(sc(NC(=O)c3ccc([N+](=O)[O-])cc3)c2-c2nc3ccccc3s2)C1` the value was 42.7%. For the compound `COc1ccc(F)cc1Oc1ccc2c(C3CC3)noc2n1`, the inhibition was 30%. For the compound `CCn1nc(NC(C)=O)c2cc3ccc(C)cc3nc21`, the inhibition is -33.9%. For `O=C(NS(=O)(=O)c1ccccc1F)c1ccc2c(c1)OCO2` the value was 98.4% (active); for `Clc1ccc(OCCOC2OCCOC2OCCOc2ccc(Cl)cc2)cc1` (configuration not stated), 76.8% (active).

Consider `O=C(NC1CCCC1)c1nc(-c2cccs2)no1`, for which the inhibition is 79.1% (active). On to `CC(NC(=O)c1ccccc1F)c1ccc2c(c1)OCCO2` (configuration not stated), for which the inhibition is 36.9%. In the case of `Cc1ccc(-n2ncc3c(C)nn(Cc4ccccc4F)c(=O)c32)c(C)c1`, the inhibition was 37.1%.

For the compound `Cc1cc(=O)[nH]c(-n2nc(C)cc2NC(=O)C(c2ccccc2)c2ccccc2)n1`, the inhibition was 101% (active). For `S=c1[nH]cnc2sc3c(c12)CCCC3` the value was 93.9% (active); for `COc1ccc(/C=C(/C#N)c2c[nH]c3ccccc23)cc1`, 33.9%. Next, `N#CC(c1ccccc1)c1cnn(-c2ccccc2)c(=O)c1Cl` (configuration not stated): 101% (active); `COC(=O)CCc1nnc(NS(=O)(=O)c2ccc(C)c(C)c2)s1`: 48.8%; `CCC1CCc2sc(C(=O)O)cc2C1` (configuration not stated): 85.9% (active). Next, `CCNC(=O)CSc1nnc(-c2ccc(C)cc2)o1`: 93.8% (active).

`Cc1cc(=O)[nH]c(-n2nc(-c3cccs3)cc2NC(=O)c2ccc(Br)o2)n1`: the inhibition was 97.5% (active). For `COc1ccccc1N(C)CC(=O)NC12CC3CC(CC(C3)C1)C2` the value was 9.54%; for `NC(=S)Nc1cccc(Br)c1`, 32.7%; for `CCc1ccc(Nc2nnc(SCC(N)=O)s2)cc1`, 36.7%. For `Cc1ccc(S(=O)(=O)NCCc2sc(-c3ccc(Cl)cc3)nc2C)s1` the value was 76.3% (active); for `Cc1cc(C)cc(NC(=O)CSc2ccc(-c3ccncc3)nn2)c1`, 84.3% (active). Consider `O=C1OCC(CO)(CO)N=C1NNc1ccc([N+](=O)[O-])cc1`, for which the inhibition is -25.1%. Next, `CCc1cc(=O)[nH]c(-n2nc(C)cc2NC(=O)C23CC4CC(CC(C4)C2)C3)n1`: 93.6% (active); `Cc1ccc(-n2c(Cl)c(Cl)nc(Cl)c2=O)cc1`: 102% (active); `Cc1cc(=O)[nH]c(-n2nc(C3CC3)cc2NC(=O)c2cccs2)n1`: 100% (active). Next, `CCCN1CCCc2cc(CCNS(=O)(=O)Cc3cccc(C)c3)ccc21`: 31.9%. As for `Cc1ccc(-c2nc(SCc3ncc(C(C)C)o3)n[nH]2)cc1`, the inhibition was 11.4%. Take `COc1ccc(NC(=O)CNc2cc3c(cc2Cl)OCCCO3)cc1Cl`: the inhibition is 92.9% (active). Next, `O=C(CCl)Nc1nc(-c2ccccc2Cl)cs1`: 97.7% (active).

For `O=C(Cc1ccc(-c2ccccc2)cc1)NCC(c1ccsc1)N1CCCC1` (configuration not stated), the inhibition was 37.7%. Take `CN(C)c1ccc(-c2nc3c(C(=O)NNc4cccc(Cl)c4)cccc3[nH]2)cc1`: the inhibition is 85.1% (active).

For the compound `CNc1cc(C)nc(NCc2cc(C)cc3c(C)c(C)[nH]c23)n1`, the inhibition was 41.1%. With `Cc1cccc(OCCCn2c(=O)oc3ccccc32)c1`, the inhibition was -23.7%.

For the compound `COCCN(CC(=O)N(Cc1ccc(F)cc1)Cc1ccco1)C(=O)N(C)C`, the inhibition is 22.5%. For `CSc1nc(N)nc(SCc2ccc(F)cc2)c1C#N` the value was 53.4% (active); for `COc1ccc(-c2ccc(C(=O)NS(C)(=O)=O)c(F)c2)c(F)c1`, 55.6% (active). For `CCN(CCn1cccn1)Cc1nc(-c2ccc3c(c2)OCO3)no1` the value was 90.5% (active).

On to `CC(CC(=O)Nc1ccccc1-c1nn[nH]n1)CC(C)(C)C` (configuration not stated), for which the inhibition is -15.1%. In the case of `O=C(NNc1c(Cl)cc(Cl)cc1Cl)C1CCC1`, the inhibition was 47.8%. `O=C(O)c1cnc(-c2ccc(C(F)(F)F)cc2)s1`: the inhibition is 60.4% (active). For `Brc1ccc2nc(CSc3nc4ccccc4s3)cn2c1` the value was “inactive”; for `Cc1cc(C(=O)O)n2nc(-c3ccc(Cl)cc3)cc2n1`, 76.7% (active).

As for `Cc1ccc(Sc2cncc3sc(C(N)=O)cc23)cc1`, the inhibition was 68% (active). For `CCC(CC)c1nnc(NC(=O)c2cc(C)cc(C)c2)s1` the value was 51.2% (active); for `Cc1ccnc(Nc2ccc(NCCNC(=O)Nc3cccc(Cl)c3C)nn2)c1`, 36.1%. In the case of `CCOc1ncccc1C(=O)NCc1ccc(C)c(F)c1`, the inhibition was 35.2%. For `CCN(CC)c1cc(-c2ccccc2)nc(SCc2cccc(C(=O)O)c2)n1` the value was 8.57%. On to `Cc1cc(NCCCn2ccnc2)n2ncc(-c3ccc(Cl)cc3)c2n1`, for which the inhibition is 95.2% (active). Take `COc1cccc(C=C2N=C(c3ccccc3OC(F)F)OC2=O)c1`: the inhibition is 86.9% (active). As for `Fc1ccc(-c2cnn3c(NCc4cccc(Cl)c4)ccnc23)cc1Cl`, the inhibition is 57.7% (active). Next, `CCC(=O)C1=C(c2ccc(Br)cc2)N(C(=O)CC)n2cnnc2S1`: 8.79%.

As for `COc1ccc(NC(=O)CSc2nnc3ccccn23)c(OC)c1`, the inhibition was 81.5% (active).

As for `Cc1ccc(CSc2nc(=O)n3ccc(C)cc3n2)cc1`, the inhibition is 24.5%. Take `O=C1NC(=O)N(C2CCCCC2)C(=O)C1=CC=Cc1ccco1`: the inhibition is 19.5%. Next, `CN=c1scc(-c2ccc(F)cc2)n1N=Cc1cccc(Br)c1`: 70.2% (active); `CCCCc1nc2sc3c(NCCN4CCOCC4)ncnc3c2c2c1COC(C)(C)C2`: 71.5% (active); `O=C(NCC(F)(F)F)c1cc(-c2ccccc2Cl)n[nH]1`: 30.1%. For `Cc1ccccc1C(=O)OC1CCCN(C)C1` (configuration not stated) the value was -3.69%. `O=C(Nc1ccc(Oc2ccccc2F)cc1)C1CCN(C2Cc3ccccc3C2)CC1`: the inhibition was 91.6% (active).
